In PMC3795721, “Screening for Protein-DNA Interactions by Automatable DNA-Protein Interaction ELISA”:

Biological target: AT4G31550 (Arabidopsis thaliana, UniProt Q9SV15 228-325)
Test: DPI-ELISA; DPI-ELISA, streptavidin 384-well plate, 1-2 pmol biotinylated dsDNA per well, crude native E. coli extract, anti-His detection; buffer as in Brand et al. [46],; high values mean tight binding
Settings: tags: C-terminal His (pET-DEST42); label: 5' biotin on forward strand; dsDNA, one strand shown

Sequence of AT4G31550 (Q9SV15 228-325): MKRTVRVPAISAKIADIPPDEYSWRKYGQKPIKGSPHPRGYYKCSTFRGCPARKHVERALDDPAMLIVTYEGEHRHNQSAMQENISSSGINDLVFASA

Sequence | binding signal
AAAAAAACGCTATATATTGGTGCTAGAAAA | 0.695 ± 0.134 absorbance
AAAAAAAGGTTTGGGCTTCACGTTATAAAA | 0.725 ± 0.12 absorbance
AAAAAAAATCTTAGCTCTATCTCATCAAAA | 0.68 ± 0.113 absorbance
AAAAAACGCTCCGTTTTTGCAATGCGAAAA | 0.61 ± 0.0707 absorbance
AAAAAATATGTAGCTGCCGTTACGCTAAAA | 0.54 ± 0.212 absorbance
AAAAAACTGCTAATCGGTGACCCGATAAAA | 0.745 ± 0.00707 absorbance
AAAAAATAAGTAACCGAACGAAACTCAAAA | 0.75 ± 0.269 absorbance
AAAAAATTTTGTTTTTGCTTTTCCTTAAAA | 0.38 ± 0.0566 absorbance
AAAAAAAACAAAACCTCCTAATAGCGAAAA | 0.42 ± 0.113 absorbance
AAAAAACTGTGTCCCCGTCCCATCTCAAAA | 0.525 ± 0.12 absorbance
